# Laboratory results published in PubChem BioAssay (NCATS).
# Records with an inconclusive call do not appear. A call without a number means that no potency is given here. Calls of active or inactive are those of the source. Unless noted, the call rests on the fitted dose curve; in most records, active means well fitted curve in the direction sought with a large enough effect; inconclusive means small, poorly fitted or top-dose-only effect, or another doubt; inactive means no such curve, though single readings can be large; an effect the other way counts as inactive or inconclusive.
# What was measured:
# [1] = target: Cytochrome P450 2C9 (Homo sapiens) (UniProt P11712); assay: qHTS for inhibitors of CYP2C9 against the NCATS DSHEA and TCM libraries (AID 1919973);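 further: luminogenic pro-luciferin CYP2C9 substrate turned into luciferin with NADPH regeneration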
# Summary of the method: (§1)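 Light output from converted D-luciferin reports remaining CYP activity. Compounds preincubate with enzyme and substrate for 15 min; NADPH regeneration (1x final) runs the reaction for 30-45 min.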
# [2] = KB-3-1 P-gp reporter qHTS against the NCATS DSHEA and TCM libraries (AID 1919975)
# Summary of the method: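 72 h exposure of KB-3-1 cells (DMEM, 10% FBS) to DSHEA/TCM samples, concentration-response; cell viability measured as CellTiter-Glo luminescence after 30 min at room temperature.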
# [3] = qHTS Counterscreen for compound interference against the NCATS DSHEA and TCM libraries (AID 1919978); conditions: firefly luciferase detection reagent interference, luminescence
# Summary of the method: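 Read-out is luminescence after 30 min at RT with luciferin detection reagent. Before that, compounds (19.5 nM to 39.8 uM final) sat 15 min at RT with 1 uM D-luciferin or 100 mM potassium phosphate buffer. PTC124 served as intraplate control.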
# [4] = Dual reporter qHTS for agonist of Pregnane X Receptor (hPXR) against the NCATS DSHEA and TCM libraries: Fluorescence readout (AID 1920058)
# Summary of the method: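 Measures viability of the PXR reporter HepG2 line by protease-substrate fluorescence (405/540 nm), taken 1 h after CellTiter-Fluor addition. Substances are tested as concentration series over a ~24 h exposure, with rifampicin as agonist control.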
# [5] = target: Nuclear receptor subfamily 1 group I member 2 (Homo sapiens) (UniProt O75469); assay: Dual reporter qHTS for agonist of Pregnane X Receptor (hPXR) against the NCATS DSHEA and TCM libraries: Luminescence readout (AID 1920059)
# Summary of the method: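 hPXR-LucHepG2 cells in phenol red-free DMEM with 5% charcoal-stripped FBS, 2000 cells/well, attached 5 h, then exposed 24 h at 37C to compounds; rifampicin as positive agonist control (2.8 nM–92 uM). Luciferase luminescence read.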
# [6] = target: Nuclear receptor subfamily 1 group I member 2 (Homo sapiens) (UniProt O75469); assay: Dual reporter qHTS for antagonist of Pregnane X Receptor (hPXR) against the NCATS DSHEA and TCM libraries: Luminescence Readout (AID 1920060)
# Summary of the method: (§2)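 Rifampicin-stimulated (2 uM final) hPXR-luciferase HepG2 cells were treated for 24 h with DSNP/TCM substances. Viability came from CellTiter-Fluor fluorescence, reporter activity from ONE-Glo luminescence.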
# [7] = Dual reporter qHTS for antagonist of Pregnane X Receptor (hPXR) against the NCATS DSHEA and TCM libraries: Fluorescence Readout (AID 1920061)
# Summary of the method: as §2
# [8] = qHTS profiling for inhibitors of Plasmodium falciparum proliferation (AID 504749); further: nearly all actives have a fitted effect of over 60% in size; further: potency means the concentration at half of the fitted maximal effect; conditions: P. falciparum in erythrocytes, SYBR Green DNA, 72 h
# Summary of the method: (§3)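 P. falciparum-infected erythrocytes (0.3% parasitemia, 2.5% hematocrit final) were exposed to compounds for 72 h at 37 C in 5% CO2, then lysed with SYBR Green buffer overnight at room temperature; parasite DNA fluorescence was normalized to artemisinin and DMSO controls.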
# [9] = system: 3D7; assay: as above; conditions: P. falciparum in erythrocytes, SYBR Green DNA, 72 h; series mostly up to 28.7 µM
# Summary of the method: as §3
# [10] = system: 7G8; assay: as above; conditions: P. falciparum in erythrocytes, SYBR Green DNA, 72 h; series mostly up to 28.7 µM
# Summary of the method: as §3
# [11] = system: AA1029; assay: as above; conditions: P. falciparum in erythrocytes, SYBR Green DNA, 72 h; series mostly up to 28.7 µM
# Summary of the method: as §3
# [12] = system: AS120; assay: as above; conditions: P. falciparum in erythrocytes, SYBR Green DNA, 72 h; series mostly up to 28.7 µM
# Summary of the method: as §3
# [13] = target: Cytochrome P450 2D6 (Homo sapiens) (UniProt P10635); assay: qHTS for inhibitors of CYP2D6 against the NCATS DSHEA and TCM libraries (AID 1919972)
# Summary of the method: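 Steps: enzyme plus luciferin substrate dispensed; test substances pinned; 15 min RT; 1x NADPH regenerating solution added, 30–45 min RT protected from light; detection reagent, 30 min RT; luminescence measured. Minus-enzyme wells as background.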
# [14] = target: Cytochrome P450 2C19 (Homo sapiens) (UniProt P33261); assay: qHTS for inhibitors of CYP2C19 against the NCATS DSHEA and TCM libraries (AID 1919974);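 further: luminescence from luciferin released by CYP2C19 oxidation of a pro-luciferin substrate; potency means the concentration at half of the fitted maximal effect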
# Summary of the method: as §1
# [15] = target: Cytochrome P450 1A2 (Homo sapiens) (UniProt P05177); assay: qHTS for inhibitors of CYPIA2 against the NCATS DSHEA and TCM libraries (AID 1919976);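 further: light from luciferin formed by CYP1A2 from a pro-luciferin substrate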
# Summary of the method: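 In this quantitative HTS, inhibition of recombinant human CYP1A2 was measured as loss of luciferin-derived luminescence. Turnover ran 30-45 min at RT after NADPH regeneration solution was added.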
# [16] = target: Luciferin 4-monooxygenase (Photinus pyralis) (UniProt P08659); assay: Primary firefly luciferase (FLuc) qHTS assay for identification of artifact compounds. (AID 1845220); conditions: outcome: dose series up to 54.1 µM; further: nearly all actives have a fitted effect of over 60% in size
# Summary of the method: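 In this counter-screen for luciferase artifacts, test compounds met substrate (10 uM each luciferin and ATP) before 10 nM enzyme started the reaction. Light output was measured 5 min later.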
# [17] = Primary fluorescence-based thiol-reactive (MSTI) qHTS assay for identification of artifact compounds. (AID 1845221); further: nearly all actives have a fitted effect of over 65% in size; further: potency means the concentration at half of the fitted maximal effect
# Summary of the method: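 MSTI probe at 4 uM final in 2% DMSO/PBS pH 7.4; compounds, 1 h at room temperature in dark. Fluorescence Ex/Em 525/598 nm, normalised to Acetyl-MSTI and MSTI, fitted to 4-parameter Hill.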
# [18] = Primary redox qHTS assay for identification of artifact compounds. (AID 1845223)
# Summary of the method: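 Amplex Red (25 uM) and HRP (250 mU/mL) in HBSS, with compounds for 15 min, then 250 uM DTT for 30 min, room temperature, dark. Fluorescence 525/598 nm read; normalized to DMSO and 10 uM DA3003; Hill fit.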
# [19] = qHTS drug screen for cell cycle checkpoint inhibitors in PARPi-resistant BRCA-mutant ovarian cancer cell lines. (AID 1963452; calls by dose curve; further: potency means the concentration at half of the fitted maximal effect); conditions: PEO1/OlaR viability, CellTiter-Glo luminescence, 96 h; for Z-AUC: stronger effect = lower value
# Summary of the method: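 PEO1, PEO4 and PEO1/OlaR ovarian cancer cells, 600 per well, exposed 96 h at 37C to a dilution series. Viability read by CellTiter-Glo luminescence, normalized to DMSO and empty wells; activity summarized as Z-AUC.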
# [20] = target: Cytochrome P450 3A4 (Homo sapiens) (UniProt P08684); assay: qHTS for inhibitors of CYP3A4 against the NCATS DSHEA and TCM libraries (AID 1919971);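 further: inhibition lowers luminescence from luciferin made by CYP3A4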
# Summary of the method: as §1
# [21] = at 28.7 µM (top of the series), parasite line A
# [22] = at 28.7 µM (top of the series), parasite line B
# [23] = measured here: PEO1 parental Z-AUC
# [24] = at 12.8 µM (top of the series), parasite line A
# [25] = at 12.8 µM (top of the series), parasite line B
# Chain of Cytochrome P450 2C9 (Homo sapiens) (P11712 whole entry, looked up): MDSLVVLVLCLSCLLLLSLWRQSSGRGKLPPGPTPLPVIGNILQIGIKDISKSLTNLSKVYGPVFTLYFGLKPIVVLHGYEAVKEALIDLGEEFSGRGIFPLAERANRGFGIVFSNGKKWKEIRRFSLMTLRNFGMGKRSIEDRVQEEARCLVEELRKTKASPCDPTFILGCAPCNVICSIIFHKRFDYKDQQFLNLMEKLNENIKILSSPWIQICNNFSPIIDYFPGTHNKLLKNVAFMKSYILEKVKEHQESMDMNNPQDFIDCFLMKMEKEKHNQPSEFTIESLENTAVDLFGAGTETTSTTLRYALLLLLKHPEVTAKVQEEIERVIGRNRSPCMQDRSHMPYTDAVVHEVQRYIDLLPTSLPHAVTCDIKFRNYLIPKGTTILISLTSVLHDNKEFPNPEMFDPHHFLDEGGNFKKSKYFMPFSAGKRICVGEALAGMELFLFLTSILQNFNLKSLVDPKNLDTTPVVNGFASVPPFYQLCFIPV
# Chain of Nuclear receptor subfamily 1 group I member 2 (Homo sapiens) (O75469 whole entry, looked up): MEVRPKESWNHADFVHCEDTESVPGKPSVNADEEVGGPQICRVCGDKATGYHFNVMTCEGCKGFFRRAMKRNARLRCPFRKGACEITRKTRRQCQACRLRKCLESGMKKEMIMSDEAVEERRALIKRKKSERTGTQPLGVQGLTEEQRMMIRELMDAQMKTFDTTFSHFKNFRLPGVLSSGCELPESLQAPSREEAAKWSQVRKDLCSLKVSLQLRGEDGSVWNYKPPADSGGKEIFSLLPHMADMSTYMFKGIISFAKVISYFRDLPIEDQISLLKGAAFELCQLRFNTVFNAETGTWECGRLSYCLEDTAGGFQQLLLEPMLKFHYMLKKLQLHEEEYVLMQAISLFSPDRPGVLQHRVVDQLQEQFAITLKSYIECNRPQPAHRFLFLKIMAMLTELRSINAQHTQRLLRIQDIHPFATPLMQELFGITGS
# Chain of Cytochrome P450 2C19 (Homo sapiens) (P33261 whole entry, looked up): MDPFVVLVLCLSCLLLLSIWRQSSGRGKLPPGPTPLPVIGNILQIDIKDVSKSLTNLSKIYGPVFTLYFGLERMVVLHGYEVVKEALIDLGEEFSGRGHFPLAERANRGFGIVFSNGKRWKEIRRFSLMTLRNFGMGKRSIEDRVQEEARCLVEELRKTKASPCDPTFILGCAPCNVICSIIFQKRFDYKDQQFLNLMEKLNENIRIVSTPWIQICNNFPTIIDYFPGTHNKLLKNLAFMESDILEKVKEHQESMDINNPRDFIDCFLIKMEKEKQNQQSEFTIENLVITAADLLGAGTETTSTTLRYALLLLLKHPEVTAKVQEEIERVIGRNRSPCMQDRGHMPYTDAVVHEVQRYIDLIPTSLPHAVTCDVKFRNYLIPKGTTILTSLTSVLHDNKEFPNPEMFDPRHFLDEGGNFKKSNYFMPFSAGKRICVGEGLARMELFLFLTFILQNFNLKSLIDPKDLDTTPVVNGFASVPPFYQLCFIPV
# Chain of Cytochrome P450 2D6 (Homo sapiens) (P10635 whole entry, looked up): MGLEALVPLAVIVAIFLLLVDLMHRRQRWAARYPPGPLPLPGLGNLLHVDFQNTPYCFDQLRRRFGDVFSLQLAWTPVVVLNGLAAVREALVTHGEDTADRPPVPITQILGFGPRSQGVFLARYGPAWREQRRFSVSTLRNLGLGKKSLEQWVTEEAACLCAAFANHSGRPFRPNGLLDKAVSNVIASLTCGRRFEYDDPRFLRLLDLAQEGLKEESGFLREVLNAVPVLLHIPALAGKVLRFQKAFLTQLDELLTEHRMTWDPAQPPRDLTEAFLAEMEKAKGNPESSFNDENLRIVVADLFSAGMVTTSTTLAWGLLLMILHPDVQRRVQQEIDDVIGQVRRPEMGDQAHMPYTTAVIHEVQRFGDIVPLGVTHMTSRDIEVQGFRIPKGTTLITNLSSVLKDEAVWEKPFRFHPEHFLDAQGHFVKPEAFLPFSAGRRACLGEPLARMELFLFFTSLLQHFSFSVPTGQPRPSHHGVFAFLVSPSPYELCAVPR
# Chain of Cytochrome P450 1A2 (Homo sapiens) (P05177 whole entry, looked up): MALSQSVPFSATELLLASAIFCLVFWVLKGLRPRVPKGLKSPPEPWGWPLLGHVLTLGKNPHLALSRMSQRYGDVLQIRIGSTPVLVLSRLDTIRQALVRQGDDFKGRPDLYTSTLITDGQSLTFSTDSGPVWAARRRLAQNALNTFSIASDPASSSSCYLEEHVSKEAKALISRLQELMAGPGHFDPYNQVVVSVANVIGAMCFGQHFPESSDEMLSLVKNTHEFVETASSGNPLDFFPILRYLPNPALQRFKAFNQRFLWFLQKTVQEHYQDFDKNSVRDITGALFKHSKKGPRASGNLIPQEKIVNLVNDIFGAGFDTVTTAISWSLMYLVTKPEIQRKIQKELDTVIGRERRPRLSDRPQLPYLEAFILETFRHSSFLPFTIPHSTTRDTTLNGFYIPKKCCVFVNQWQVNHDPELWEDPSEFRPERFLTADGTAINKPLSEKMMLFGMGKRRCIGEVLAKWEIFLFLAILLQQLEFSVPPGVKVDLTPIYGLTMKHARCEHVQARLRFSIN
# Chain of Cytochrome P450 3A4 (Homo sapiens) (P08684 whole entry, looked up): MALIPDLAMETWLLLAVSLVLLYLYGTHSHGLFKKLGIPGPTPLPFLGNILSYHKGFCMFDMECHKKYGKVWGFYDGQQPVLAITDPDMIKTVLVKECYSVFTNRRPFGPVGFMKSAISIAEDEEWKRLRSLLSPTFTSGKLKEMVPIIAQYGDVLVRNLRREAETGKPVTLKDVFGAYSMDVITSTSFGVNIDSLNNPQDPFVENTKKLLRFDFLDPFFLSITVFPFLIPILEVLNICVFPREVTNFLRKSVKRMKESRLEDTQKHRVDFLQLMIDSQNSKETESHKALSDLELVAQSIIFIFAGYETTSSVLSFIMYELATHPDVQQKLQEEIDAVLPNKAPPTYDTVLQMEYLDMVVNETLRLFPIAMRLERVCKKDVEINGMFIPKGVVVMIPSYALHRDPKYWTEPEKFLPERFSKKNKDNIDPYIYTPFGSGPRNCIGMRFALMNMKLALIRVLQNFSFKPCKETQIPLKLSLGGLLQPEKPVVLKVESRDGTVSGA
structure (smiles),measurement,setting,value
C=CCc1ccc(O)c(OC)c1,outcome,[1],inactive
same,outcome,[2],inactive
same,max response,[3],-2.5% (inactive)
same,outcome,[4],inactive
same,outcome,[5],inactive
same,outcome,[6],inactive
same,outcome,[7],inactive
same,"activity, negative = inhibition",[8]; [21],9.84% (inactive)
same,"activity, negative = inhibition",[8]; [22],1.91% (inactive)
same,Potency,[9],inactive
same,Potency,[10],inactive
same,Potency,[11],inactive
same,Potency,[12],inactive
C/C=C/c1ccc(OC)cc1,outcome,[13],inactive
same,outcome,[1],inactive
same,Potency,[14],15.8 µM (active)
same,outcome,[2],inactive
same,outcome,[15],inactive
same,max response,[3],-1.84% (inactive)
same,outcome,[4],inactive
same,outcome,[5],inactive
same,outcome,[6],inactive
same,outcome,[7],inactive
COc1cccc(OC)c1C(=O)N[C@@H]1C(=O)N2[C@@H]1SC(C)(C)[C@@H]2C(=O)O,outcome,[16],inactive
same,Potency,[17],inactive
CC(C)(C)CC(C)(C)c1ccc(OCCOCC[N+](C)(C)Cc2ccccc2)cc1,outcome,[16],inactive
same,Potency,[17],inactive
same,outcome,[18],inactive
same,Potency,[8]; parasite line A,3.55 µM (active)
same,Potency,[8]; parasite line B,5.01 µM (active)
same,Potency,[9],1.78 µM (active)
same,Potency,[10],1.58 µM (active)
same,Potency,[11],4.47 µM (active)
same,Potency,[12],5.01 µM (active)
CCCCS(=O)(=O)N[C@@H](Cc1ccc(OCCCCC2CCNCC2)cc1)C(=O)O,outcome,[16],inactive
same,Potency,[17],inactive
same,outcome,[18],inactive
Cc1ccc(Nc2c(F)cccc2Cl)c(CC(=O)O)c1,outcome,[16],inactive
same,outcome,[18],inactive
CC(C)n1nc(-c2cc3cc(O)ccc3[nH]2)c2c(N)ncnc21,outcome,[16],inactive
same,Potency,[17],10.6 µM (active)
same,Z-AUC,[19],-1.59 (inactive)
same,Z-AUC,[19]; [23],-1.29
same,Z-AUC,[19]; measured here: PEO4 Z-AUC,-1.52
CN(C)CCCOc1nn(Cc2ccccc2)c2ccccc12,outcome,[16],inactive
same,Potency,[17],inactive
same,outcome,[18],inactive
same,"activity, negative = inhibition",[8]; [24],-0.403% (inactive)
same,"activity, negative = inhibition",[8]; [25],-0.662% (inactive)
same,Potency,[9],inactive
same,Potency,[12],inactive
Cc1cc2c(cc1CC(=O)c1sccc1S(=O)(=O)Nc1onc(C)c1Cl)OCO2,outcome,[16],inactive
same,outcome,[18],inactive
same,Z-AUC,[19],0.64 (inactive)
same,Z-AUC,[19]; [23],0.98
same,Z-AUC,[19]; measured here: PEO4 Z-AUC,0.661
CC(CCc1ccccc1)NCC(O)c1ccc(O)c(C(N)=O)c1 (stereo not drawn),outcome,[16],inactive
same,Potency,[17],inactive
same,outcome,[18],inactive
Nc1ccn([C@@H]2O[C@H](CO)[C@@H](O)C2(F)F)c(=O)n1,outcome,[16],inactive
same,Potency,[17],inactive
same,outcome,[18],inactive
same,Potency,[19],0.0078 µM (active)
same,Z-AUC,[19]; [23],-3.27
same,Z-AUC,[19]; measured here: PEO4 Z-AUC,-1.86
O=C(OCCOCCO)c1ccccc1Nc1cccc(C(F)(F)F)c1,outcome,[16],inactive
same,Potency,[17],inactive
same,outcome,[18],inactive
same,"activity, negative = inhibition",[8]; [24],9.49% (inactive)
same,"activity, negative = inhibition",[8]; [25],3.82% (inactive)
same,Potency,[9],inactive
same,Potency,[10],inactive
same,Potency,[11],inactive
same,Potency,[12],inactive
CC(=O)O[C@]1(C(C)=O)CC[C@H]2[C@@H]3C[C@H](C)C4=CC(=O)CC[C@]4(C)[C@H]3CC[C@@]21C,outcome,[16],inactive
same,Potency,[17],inactive
same,outcome,[18],inactive
same,Z-AUC,[19],-1.26 (inactive)
same,Z-AUC,[19]; [23],-0.257
same,Z-AUC,[19]; measured here: PEO4 Z-AUC,0.0735
CN1C(CCl)Nc2cc(Cl)c(S(N)(=O)=O)cc2S1(=O)=O (stereo not drawn),outcome,[16],inactive
same,Potency,[17],inactive
same,outcome,[18],inactive
same,"activity, negative = inhibition",[8]; [21],6.24% (inactive)
same,"activity, negative = inhibition",[8]; [22],-11.6% (inactive)
same,Potency,[9],inactive
same,Potency,[10],inactive
same,Potency,[11],inactive
same,Potency,[12],inactive
NC(=NCCCCCCN=C(N)/N=C(\N)Nc1ccc(Cl)cc1)/N=C(\N)Nc1ccc(Cl)cc1,outcome,[16],inactive
same,Potency,[17],inactive
same,outcome,[18],inactive
same,Potency,[8]; parasite line A,3.16 µM (active)
same,Potency,[8]; parasite line B,3.98 µM (active)
same,Potency,[9],1.41 µM (active)
same,Potency,[10],0.251 µM (active)
same,Potency,[11],1 µM (active)
same,Potency,[12],1.26 µM (active)
COC(=O)CCc1ccc(OCC(O)CNC(C)C)cc1 (stereo not drawn),outcome,[16],inactive
same,Potency,[17],inactive
same,outcome,[18],inactive
CN1CCN(C(c2ccccc2)c2ccccc2)CC1,outcome,[16],inactive
same,outcome,[18],inactive
same,"activity, negative = inhibition",[8]; [24],3.5% (inactive)
same,"activity, negative = inhibition",[8]; [25],-5.02% (inactive)
same,Potency,[9],inactive
same,Potency,[12],inactive
OC[C@H]1O[C@H](O[C@]2(CCl)O[C@H](CCl)[C@@H](O)[C@@H]2O)[C@H](O)[C@@H](O)[C@H]1Cl,outcome,[16],inactive
same,Potency,[17],inactive
same,outcome,[18],inactive
Cc1ccc(C(=O)C(C)CN2CCCCC2)cc1 (stereo not drawn),outcome,[16],inactive
same,Potency,[17],inactive
same,outcome,[18],inactive
same,"activity, negative = inhibition",[8]; [21],1.87% (inactive)
same,"activity, negative = inhibition",[8]; [22],6.22% (inactive)
same,Potency,[9],inactive
same,Potency,[10],11.2 µM (active)
same,Potency,[11],inactive
same,Potency,[12],inactive
CC(=O)OCC(=O)[C@@]1(O)[C@H](C)C[C@H]2[C@@H]3CCC4=CC(=O)C=C[C@]4(C)[C@@]3(F)[C@@H](O)C[C@@]21C,outcome,[16],inactive
same,Potency,[17],inactive
CC(C)(C)NC(=O)[C@@H]1CN(Cc2cccnc2)CCN1C[C@@H](O)C[C@@H](Cc1ccccc1)C(=O)N[C@H]1c2ccccc2C[C@H]1O,outcome,[16],inactive
same,Potency,[17],inactive
same,outcome,[18],inactive
Nc1nc2ncc(CNc3ccc(C(=O)N[C@@H](CCC(=O)O)C(=O)O)cc3)nc2c(=O)[nH]1,outcome,[20],inactive
same,outcome,[13],inactive
same,outcome,[1],inactive
same,Potency,[14],3.55 µM (active)
same,outcome,[2],inactive
same,max response,[3],-4.69% (inactive)
same,outcome,[4],inactive
same,outcome,[5],inactive
same,outcome,[7],inactive
